Measurements published in PubChem BioAssay (NCATS).
Records with an inconclusive call do not appear. Unmarked numbers belong to inactive results. Calls of active or inactive are those of the source. Calls come from the whole dose curve; as a rule, active = well fitted cell-killing curve with a large enough effect; inconclusive = small, poorly fitted or top-dose-only effect, or effect the other way; inactive = flat fitted curve, though single readings scatter. Where a SMILES comes first, the peptide text is derived from it. [ ]: non-standard residue; d: D form. pGlu = O=C1CC[C@@H](C(=O)O)N1; Thz = O=C(O)[C@@H]1CSCN1

assay: S16 Schwann cell viability assay (CellTiter-Glo assay) (AID 624031); conditions: S16 rat Schwann cells viability, 24 h; series mostly up to 57.5 µM; activity change, negative = cytotoxicity: at the top concentration; note: nearly all actives have a fitted effect of over 70% in size;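 for activity change, negative = cytotoxicity: cellular ATP luminescence as a viability measure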
From the text: Charcot-Marie-Tooth-Association [CMTA]
National Center for Advancing Translational Sciences [NCATS]
Charcot-Marie-Tooth (CMT) disease was first characterized by Jean-Martin Charcot and Pierre Marie in France and, independently, by Howard Henry Tooth in England in 1886. CMT is one of the most common inherited neurological diseases, affecting approximately 1 in 2,500 Americans. […] The most prevalent type of CMT is known as CMT1A and caused by a duplication of the PMP22 gene which leads to over-expression of this protein. PMP22 is a glycosylated intrinsic membrane protein accounting for 2-5% of the myelin protein content, and its over-expression results in demyelination and subsequently axonal loss.
A pair of cellular transcription-based assays was developed in the S16 rat Schwann cell lines (Hai, M., et al., 2002) stably transfected with orthogonal reporters - firefly luciferase (Fluc) and beta-lactamase (beta-Lac) - whose expression is driven by an intronic regulatory element of the PMP22 gene (Jones, E.A., et al., 2011) to recapitulate endogenous expression of PMP22. A comprehensive library of approved drugs, the NCGC Pharmaceutical Collection (Huang, R., et al., 2011), was screened in the cross-validating platform of the orthogonal reporter assays to identify drug modulators inhibitory towards PMP22 expression.
A set of counter-screens was devised to address non-specific activity of the library. An ATP-dependent CellTiter-Glo assay (developed by Promega Corp) was utilized to control cell viability. In addition, biochemical Fluc enzyme assay was performed to assess direct inhibition of the Fluc enzymatic activity.
Hai, M., Muja, N., DeVries, G.H., Quarles, R.H. and Patel, P.I. Comparative analysis of Schwann cell lines as model systems for myelin gene transcription studies. J Neurosci Res, 2002. 69(4): pp 497-508
Huang, R., Southall, N., Wang, Y., Yasgar A., Shinn P., Jadhav, A. , Nguyen, D.-T. and Austin, C.P., The NCGC pharmaceutical collection: a comprehensive resource of clinically approved drugs enabling repurposing and chemical genomics. Sci Transl Med, 2011. 3(80): p. 80ps16.
Native S16 cells were seeded in white solid-bottom 1536 well plates at between 500-750 cells/6uL in DMEM medium containing 10% FBS, w/o phenol red. After overnight incubation at 37 degree Celsius/5% C02, 23 nL of compounds or DMSO were delivered to each well using a pin tool, followed by 24h-incubation at 37 degree Celsius/5% C02. Then one volume of CellTiter-Glo assay reagent (Promega) was added to each well for cell viability measured by a ViewLux plate reader (PerkinElmer). The % activity was determined by normalizing to the average readings from wells containing no cells relative to DMSO-treated cells (0% Activity). The concentration-effect curves were then classified based on curve quality (r2), response magnitude and degree of measured activity.
Potency is the fitted concentration of half-maximal effect.

Compound	Potency	activity change, negative = cytotoxicity
Cc1cc(O)c2ccccc2c1O	12.8 µM (active)	
Cc1[nH]cnc1CN1CCc2c(c3ccccc3n2C)C1=O		-8.72%
O=C(O)Cc1ccc(-c2ccccc2)cc1		-8.5% [at 25.7 µM]
Cc1ccccc1CNc1ncnc2c1ncn2C1OC(CO)C(O)C1O (stereo not given)		-19.4%
CC1(C)[C@@H](O)CC[C@]2(C)[C@H]3C(=O)C=C4[C@@H]5C[C@@](C)(C(=O)O)CC[C@]5(C)CC[C@@]4(C)[C@]3(C)CC[C@@H]12		4.43%
CCCCCCCCCCCCCCCC(=O)OC(C)C		3.9%
COc1cc(CNC(=O)CCCC/C=C/C(C)C)ccc1O		-4.86%
Nc1ccc(O)c(C(=O)O)c1		9.1%
O=C(O)COc1ccc(C(=O)c2cccs2)c(Cl)c1Cl	inactive	
C=CCCCCCCCCC(=O)O		4.64%
CC1(C)C[C@@H]1C(=O)N/C(=C\CCCCSC[C@H](N)C(=O)O)C(=O)O		0.311%
C[S+](CC[C@H](N)C(=O)O)C[C@H]1O[C@@H](n2cnc3c(N)ncnc32)[C@H](O)[C@@H]1O (stereo not given in full)		0%
CCC1C(=O)OCC1Cc1cncn1C (stereo not given)		11.9%
[O-][n+]1ccccc1SSc1cccc[n+]1[O-]	12.8 µM (active)	
CCCCCCCCCCCCCCCCCC(=O)O		-8.29%
CCOC(=O)c1ccccc1O		-4.93%
CCOc1ccc2nc(S(N)(=O)=O)sc2c1		-14.8%
CC(N)C(=O)OC(C)(C)Cc1ccc(Cl)cc1 (stereo not given)		-10.2%
CN1[C@@H]2CC[C@H]1CC(OC(=O)C(CO)c1ccccc1)C2 (stereo not given in full)		-2.62%
c1ccc2sc(SSc3nc4ccccc4s3)nc2c1		-4.41%

Compound	Potency	activity change, negative = cytotoxicity
CCCCCC[C@@H](O)C/C=C\CCCCCCCC(=O)O		-2.38%
CC1(C)S[C@@H]2[C@H](NC(=O)[C@H](NC(=O)N3CCN(S(C)(=O)=O)C3=O)c3ccccc3)C(=O)N2[C@H]1C(=O)O		5.08%
c1ccc2sc(SN3CCOCC3)nc2c1		-26.5%
Cc1c(Nc2ncccc2C(=O)O)cccc1C(F)(F)F		14.4% [at 25.7 µM]
O=C(O)[C@H](CC(=O)N1C[C@H]2CCCC[C@H]2C1)Cc1ccccc1		-3.96%
C=C(Nc1ccc(OCC)cc1)Nc1ccc(OCC)cc1	inactive	
O=C1CC[C@@H](C(=O)N2CSC[C@H]2C(=O)O)N1 ([pGlu]-[Thz]-OH)		-13.4%
N=c1ccn2c(n1)O[C@H]1[C@H](O)[C@@H](CO)O[C@H]12		6.09%
O=C(O)/C=C/C(O)c1ccc(Cl)cc1 (stereo not given)		-2.8%
CC(C(=O)O)c1ccc2c(c1)[nH]c1ccc(Cl)cc12 (stereo not given)		19.1%
Oc1c(Br)cc(Br)c2cccnc12		0%
COc1ccc(/C=C/C(=O)Nc2ccccc2C(=O)O)cc1OC		0%
O=C1CN(/N=C/c2ccc([N+](=O)[O-])o2)C(=O)N1		-3.27%
Nc1c(CC(=O)O)cccc1C(=O)c1ccc(Br)cc1		-1.59%
Nc1ccc(C(=O)O)c(O)c1		9.14%
COc1cc(/C=C/C(=O)CC(=O)/C=C/c2ccc(O)c(OC)c2)ccc1O		-0.909%
O=C(/C=C/c1ccccc1)NCCO		1.27%
COc1ccc(-c2cc(=S)ss2)cc1		0.276%
Nc1cc(-c2ccncc2)c[nH]c1=O		3.64%
CCCCC[C@H](O)/C=C/[C@@H]1[C@@H](C/C=C\CCCC(=O)O)[C@@H](O)C[C@H]1O		1.14%
